According to PubChem BioAssay (EPA / NIEHS):
Results filed as inconclusive are left out. Activity calls are given as the source filed them. How the source made its calls, unless noted: active means hit-call score of the fitted dose curve at least 0.9, where 1 is the maximum; inactive means score below 0.9.

Columns and labels:
[1] = read-out: Monocyte Chemoattractant Protein-1 (MCP1), CCL2 (gene 6347); experiment: BSK_LPS_MCP1: BioMAP Diversity Plus: LPS Assay for Monocyte Chemoattractant Protein-1 (MCP1) Biomarker Activity (AID 2283081); settings: primary human HUVEC with PBMC; actives raise or lower the signal
Outline: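 Values derive from bidirectional fitting against DMSO of ELISA-measured MCP-1 in a human primary endothelial and mononuclear cell co-culture, 24 h after chemical addition under LPS activation.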

[2] = BSK_LPS_PGE2: BioMAP Diversity Plus: LPS Assay for Prostaglandin E2 (PGE2) Biomarker Activity (AID 2283082); settings: primary human HUVEC with PBMC; actives raise or lower the signal;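 on AC50: secreted prostaglandin E2 measured by ELISA in LPS-stimulated co-culture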
Outline: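 LPS-activated HUVEC/PBMC co-culture; cmpd dosed, 24 h; PGE2 by ELISA; bidirectional fit vs DMSO; SRB (0.1%, TCA-fixed, 560 nm) in parallel plates for overt cytotox.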

[3] = read-out: Macrophage colony-stimulating factor (MCSF), CSF1 (gene 1435); experiment: BSK_LPS_MCSF: BioMAP Diversity Plus: LPS Assay for Macrophage colony-stimulating factor (MCSF) Biomarker Activity (AID 2283083); settings: primary human HUVEC with PBMC; actives raise or lower the signal
Outline: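 Bidirectional fit versus DMSO of ELISA-measured M-CSF in co-cultured human umbilical vein endothelial cells and PBMC, sampled 24 h after dosing.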

[4] = read-out: Tissue Factor, F3 (gene 2152); experiment: BSK_LPS_TissueFactor: BioMAP Diversity Plus: LPS Assay for Tissue Factor Biomarker Activity (AID 2283084); settings: primary human HUVEC with PBMC; actives raise or lower the signal
Outline: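 Read-out: CD142 ELISA, 24 h. System: LPS-driven human endothelial/PBMC co-culture. Analysis: up- or down-signal fitted against DMSO.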

[5] = read-out: Tumor necrosis factor (Homo sapiens) (UniProt P01375); experiment: BSK_LPS_TNFa: BioMAP Diversity Plus: LPS Assay for Tumour Necrosis Factor alpha (TNFa) Biomarker Activity (AID 2283085); settings: primary human HUVEC with PBMC; actives raise or lower the signal
Outline: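 Read-out is ELISA of TNFa in primary human endothelial cell–PBMC co-cultures at 24 h after compound. Activity in either direction was fitted against DMSO.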

[6] = read-out: Vascular cell adhesion molecule 1 (VCAM1), VCAM1 (gene 7412); experiment: BSK_LPS_VCAM1: BioMAP Diversity Plus: LPS Assay for Vascular cell adhesion molecule 1 (VCAM1) Biomarker Activity (AID 2283086); settings: primary human HUVEC with PBMC; actives raise or lower the signal
Outline: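 HUVEC + PBMC co-culture, LPS system; compound 24 h; VCAM-1 by ELISA; bidirectional fit vs DMSO control; parallel SRB (0.1%, TCA-fixed, 560 nm) for cytotoxicity.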

CD38, CD38 (gene 952) = experiment: BSK_SAg_CD38: BioMAP Diversity Plus: SAg Assay for CD38 Biomarker Activity (AID 2283087); settings: primary human HUVEC with PBMC; actives raise or lower the signal
Outline: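 Human HUVEC plus PBMC co-culture stimulated with superantigen; CD38 measured by ELISA 24 h after chemical dosing. Fluorescence read-out, bidirectional fit against DMSO; cytotoxicity tracked in parallel by SRB and Alamar Blue.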

CD40, CD40 (gene 958) = experiment: BSK_SAg_CD40: BioMAP Diversity Plus: SAg Assay for CD40 Biomarker Activity (AID 2283088); settings: primary human HUVEC with PBMC; actives raise or lower the signal
Outline: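 Endpoint derived by fitting increases or decreases versus DMSO controls. CD40 is detected by fluorescence ELISA in a human vascular co-culture of endothelium and PBMC at 24 h.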

[7] = read-out: Monocyte Chemoattractant Protein-1 (MCP1), CCL2 (gene 6347); experiment: BSK_SAg_MCP1: BioMAP Diversity Plus: SAg Assay for Monocyte Chemoattractant Protein-1 (MCP1) Biomarker Activity (AID 2283090); settings: primary human HUVEC with PBMC; actives raise or lower the signal
Outline: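 MCP-1 levels in the endothelial–PBMC SAg co-culture were quantified by ELISA at 24 h post-dosing; both increases and decreases versus DMSO scored. Cytotoxicity monitored by SRB total protein in parallel cultures.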

[8] = BSK_SAg_PBMCCytotoxicity: PBMC Cytotoxicity Assessment in the BioMAP Diversity Plus: SAg Assay (AID 2283093); settings: primary human HUVEC with PBMC;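 further: PBMC viability measured as Alamar Blue reduction fluorescence at 546/580 nm; fitted both ways against DMSO so a hit may be loss or gain of signal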
Outline: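 HUVEC/PBMC co-culture; PBMC exposed to chemical 1 h before SEB and TSST-1 activation (20 ng/mL each), incubated 90 h, then Alamar Blue 6 h, fluorescence 546/580 nm. Bidirectional fit versus DMSO baseline.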

[9] = read-out: Interleukin-8 (IL8), CXCL8 (gene 3576); experiment: BSK_SAg_IL8: BioMAP Diversity Plus: SAg Assay for Interleukin-8 (IL8) Biomarker Activity (AID 2283094); settings: primary human HUVEC with PBMC; actives raise or lower the signal
Outline: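 ELISA read-out of IL-8 in a primary human vascular co-culture (umbilical vein endothelium plus PBMC), taken 24 h after compound addition. Values derive from bidirectional fits against DMSO negative controls.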

[10] = BSK_SAg_Proliferation: Cell Proliferation Assessment in the BioMAP Diversity Plus: SAg Assay (AID 2283095); settings: primary human HUVEC with PBMC;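 further: relative cell number as total protein by SRB absorbance in sub-confluent culture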
Outline: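 Cells (endothelium plus PBMC, human primary) were dosed with chemical, cultured 96 h, fixed in 10% TCA and stained with 0.1% SRB. Absorbance at 560 nm gave relative protein, fitted bidirectionally relative to DMSO.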

[11] = BSK_SAg_SRB: Viability Assessment in the BioMAP Diversity Plus: SAg Assay (AID 2283096); settings: primary human HUVEC with PBMC;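 further: cells read one day after compound addition; hits may be either gain or loss of signal compared with DMSO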
Outline: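 Human umbilical vein endothelial cells co-cultured with PBMC, read 24 h after compound dosing. Total protein measured by sulforhodamine B staining (0.1% SRB after 10% TCA fixation, absorbance 560 nm); bidirectional fit versus DMSO baseline.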

[12] = molecular target: human CYP1A1, CYP1A1 (gene 1543) (UniProt P04798); experiment: NVS_ADME_hCYP1A1: NovaScreen (NVS) CYP450-related Enzyme Activity (ADME) Assay for human CYP1A1 (AID 2283100; active means hit-call score of the fitted dose curve at least 0.9, where 1 is the maximum)
Outline: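 Inhibition of recombinant CYP1A1 turnover was assessed fluorometrically in a biochemical format 1 h after compound exposure. Testing began at 10 uM in duplicate and progressed to concentration series reaching 20 uM, with on-plate positive and negative controls.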

[13] = molecular target: human CYP2B6, CYP2B6 (gene 1555) (UniProt P20813); experiment: NVS_ADME_hCYP2B6: NovaScreen (NVS) CYP450-related Enzyme Activity (ADME) Assay for human CYP2B6 (AID 2283101; active means hit-call score of the fitted dose curve at least 0.9, where 1 is the maximum)
Outline: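 Recombinant protein, specific fluorescent substrate, read at 1 h post-dosing. Primary: single 10 uM, duplicate; follow-up: concentration series. Activity = signal loss vs acetonitrile baseline, with positive and negative controls on every plate.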

[14] = molecular target: human CYP1A2, CYP1A2 (gene 1544) (UniProt P05177); experiment: NVS_ADME_hCYP1A2: NovaScreen (NVS) CYP450-related Enzyme Activity (ADME) Assay for human CYP1A2 (AID 2283102; active means hit-call score of the fitted dose curve at least 0.9, where 1 is the maximum;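 on AC50: fluorescence from turnover of a fluorogenic substrate by recombinant insect-cell CYP1A2; potency for inhibition since loss of fluorescence marks reduced CYP1A2 activity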)
Outline: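 Inhibition scored as decrease in fluorescent product versus acetonitrile negative control. Enzyme: insect-cell recombinant human CYP1A2, substrate-specific, cell-free. Reading at 0.5 h; 10 uM duplicate initial screen with positive and negative controls on every plate.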

[15] = read-out: E-selectin (Homo sapiens) (UniProt P16581); experiment: BSK_SAg_Eselectin: BioMAP Diversity Plus: SAg Assay for Eselectin Biomarker Activity (AID 2283091); settings: primary human HUVEC with PBMC; actives raise or lower the signal
Outline: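 Endpoint values derive from bidirectional fitting relative to DMSO, using ELISA-measured E-selectin in a human vascular co-culture (umbilical vein endothelium plus PBMC) sampled 24 h after dosing.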

[16] = read-out: Monokine induced gamma interferon (MIG), CXCL9 (gene 4283); experiment: BSK_SAg_MIG: BioMAP Diversity Plus: SAg Assay for Monokine induced gamma interferon (MIG) Biomarker Activity (AID 2283092); settings: primary human HUVEC with PBMC; actives raise or lower the signal
Outline: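 Measures CXCL9 protein by ELISA in a human vascular primary-cell co-culture (umbilical vein endothelium with PBMC) 24 h after chemical addition. Activity is scored up or down from the DMSO control.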

Measured: AC50

Chain of Tumor necrosis factor (Homo sapiens) (P01375 whole entry, looked up): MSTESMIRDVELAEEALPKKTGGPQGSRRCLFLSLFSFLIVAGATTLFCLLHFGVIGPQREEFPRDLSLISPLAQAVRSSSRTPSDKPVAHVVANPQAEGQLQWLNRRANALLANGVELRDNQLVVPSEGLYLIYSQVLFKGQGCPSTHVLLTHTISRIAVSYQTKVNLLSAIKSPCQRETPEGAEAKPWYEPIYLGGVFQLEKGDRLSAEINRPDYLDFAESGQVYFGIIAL
Chain of human CYP1A1, CYP1A1 (gene 1543) (P04798 whole entry, looked up): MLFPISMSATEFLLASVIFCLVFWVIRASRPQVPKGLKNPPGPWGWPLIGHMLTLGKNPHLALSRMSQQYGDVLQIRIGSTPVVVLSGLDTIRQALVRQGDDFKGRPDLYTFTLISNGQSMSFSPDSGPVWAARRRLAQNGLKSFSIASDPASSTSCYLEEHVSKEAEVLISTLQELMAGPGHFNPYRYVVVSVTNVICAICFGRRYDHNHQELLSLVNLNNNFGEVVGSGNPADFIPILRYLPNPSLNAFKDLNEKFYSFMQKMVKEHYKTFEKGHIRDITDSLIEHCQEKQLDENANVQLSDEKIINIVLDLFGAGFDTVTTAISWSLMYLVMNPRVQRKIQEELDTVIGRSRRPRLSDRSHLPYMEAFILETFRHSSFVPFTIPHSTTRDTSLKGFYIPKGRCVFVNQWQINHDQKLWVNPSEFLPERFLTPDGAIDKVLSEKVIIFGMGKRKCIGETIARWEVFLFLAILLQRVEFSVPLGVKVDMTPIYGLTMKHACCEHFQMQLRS
Chain of human CYP2B6, CYP2B6 (gene 1555) (P20813 whole entry, looked up): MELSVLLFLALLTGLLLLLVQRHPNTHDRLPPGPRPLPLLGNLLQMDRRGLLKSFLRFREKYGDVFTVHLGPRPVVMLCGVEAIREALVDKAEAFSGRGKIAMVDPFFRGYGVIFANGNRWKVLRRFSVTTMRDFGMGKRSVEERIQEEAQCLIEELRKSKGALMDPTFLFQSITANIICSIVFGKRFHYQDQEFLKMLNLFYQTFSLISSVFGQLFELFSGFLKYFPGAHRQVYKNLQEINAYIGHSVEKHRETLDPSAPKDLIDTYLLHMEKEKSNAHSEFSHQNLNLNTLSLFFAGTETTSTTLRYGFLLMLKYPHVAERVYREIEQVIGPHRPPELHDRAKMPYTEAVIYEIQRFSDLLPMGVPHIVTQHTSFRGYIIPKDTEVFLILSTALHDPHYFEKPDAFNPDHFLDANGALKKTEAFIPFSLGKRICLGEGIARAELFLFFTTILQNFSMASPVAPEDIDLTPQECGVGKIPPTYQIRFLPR
Chain of human CYP1A2, CYP1A2 (gene 1544) (P05177 whole entry, looked up): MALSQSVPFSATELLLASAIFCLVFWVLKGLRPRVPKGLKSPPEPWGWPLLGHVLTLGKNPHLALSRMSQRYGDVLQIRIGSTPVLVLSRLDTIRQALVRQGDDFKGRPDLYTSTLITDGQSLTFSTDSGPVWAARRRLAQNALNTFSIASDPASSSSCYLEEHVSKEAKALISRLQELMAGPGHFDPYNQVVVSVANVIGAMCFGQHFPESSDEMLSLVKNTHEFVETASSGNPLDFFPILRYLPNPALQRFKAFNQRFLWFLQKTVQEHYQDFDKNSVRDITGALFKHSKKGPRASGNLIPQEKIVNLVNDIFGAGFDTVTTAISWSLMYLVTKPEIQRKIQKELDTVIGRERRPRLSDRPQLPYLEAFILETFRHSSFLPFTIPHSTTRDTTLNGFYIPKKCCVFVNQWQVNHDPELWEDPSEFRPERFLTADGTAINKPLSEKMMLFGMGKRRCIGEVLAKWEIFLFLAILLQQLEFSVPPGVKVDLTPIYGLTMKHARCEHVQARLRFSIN
Chain of E-selectin (Homo sapiens) (P16581 whole entry, looked up): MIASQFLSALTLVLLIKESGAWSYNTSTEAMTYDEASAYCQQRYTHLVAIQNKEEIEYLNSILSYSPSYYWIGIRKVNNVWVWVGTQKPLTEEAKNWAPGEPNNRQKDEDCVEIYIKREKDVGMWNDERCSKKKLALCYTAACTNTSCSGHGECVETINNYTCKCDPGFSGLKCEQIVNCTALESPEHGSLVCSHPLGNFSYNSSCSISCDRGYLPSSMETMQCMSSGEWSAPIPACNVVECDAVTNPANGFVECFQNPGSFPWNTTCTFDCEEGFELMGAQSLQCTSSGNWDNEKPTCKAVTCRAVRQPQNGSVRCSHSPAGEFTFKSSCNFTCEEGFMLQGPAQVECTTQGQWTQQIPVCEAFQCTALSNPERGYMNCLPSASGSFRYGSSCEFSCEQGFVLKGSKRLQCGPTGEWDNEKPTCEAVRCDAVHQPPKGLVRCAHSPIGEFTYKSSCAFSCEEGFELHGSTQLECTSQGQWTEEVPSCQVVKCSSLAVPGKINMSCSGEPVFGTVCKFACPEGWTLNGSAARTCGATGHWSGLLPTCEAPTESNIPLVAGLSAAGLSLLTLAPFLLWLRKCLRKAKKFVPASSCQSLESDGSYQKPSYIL

Nc1ccc([N+](=O)[O-])cc1
not listed: [12] | [13] | [14] | [15] | [16]
inactive: all other assays above

COC(=O)Nc1nc2ccccc2[nH]1
active: [3] 7.04 µM | [6] 11.3 µM | [10] 11.2 µM | [11] 9.84 µM
not listed: [12] | [13] | [14] | [15] | [16]
inactive: all other assays above

CCN(CC)CCO
not listed: [12] | [13] | [14] | [15] | [16]
inactive: all other assays above

CC(C)(C)C(O)(CCc1ccc(Cl)cc1)Cn1cncn1 (centres undefined)
not listed: [15] | [16]
inactive: all other assays above

Nc1cc(Cl)cc(C(=O)O)c1Cl
not listed: [12] | [13] | [14] | [16]
inactive: all other assays above

c1ccc2c(c1)oc1ccccc12
not listed: [12] | [13] | [14] | [15] | [16]
inactive: all other assays above

Cc1cc(N=Nc2ccccc2C)ccc1N
inactive: [1] | [3] | [4] | [5] | [16] | [8]
active: [2] 3.97 µM | [6] 20 µM | CD38, CD38 (gene 952) 32.4 µM | CD40, CD40 (gene 958) 30.7 µM | [7] 20 µM | [9] 29.2 µM | [10] 29.2 µM | [11] 9.88 µM | [12] 5.4 µM | [13] 1.71 µM | [14] 0.858 µM
